PubChem BioAssay AID493248 (Broad Institute, 2011)
Out of some 2,300 compounds screened, about 1,400 (61%) were called active. About 7% were inconclusive and are not listed. How the calls were made is not given here. The set was probably picked from earlier hits. These entries were drawn from the full list. Potency and affinity values are given separately.

molecular target: FAD-linked sulfhydryl oxidase ALR (Homo sapiens) (UniProt P55789); experiment: inhibitors of human ALR sulfhydryl oxidase, dose response, biochemical, H2O2 detection, luminescence, cherry-pick (AID 493248); conditions: purified ALR, DTT oxidation, H2O2 HRP-luminol luminescence; at 10 µM (top of the series)
Sequence (P55789 whole entry, looked up): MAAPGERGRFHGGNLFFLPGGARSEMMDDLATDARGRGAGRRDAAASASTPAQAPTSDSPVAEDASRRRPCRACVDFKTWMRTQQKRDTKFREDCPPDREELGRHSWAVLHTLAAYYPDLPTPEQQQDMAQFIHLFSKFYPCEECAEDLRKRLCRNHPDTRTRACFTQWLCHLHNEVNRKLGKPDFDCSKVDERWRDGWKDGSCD

Compound	activity change, negative = inhibition [%]
CCn1c(SCc2nc3sc(C(=O)O)c(C)c3c(=O)[nH]2)nc2ccccc21	-10.8
Cc1ccsc1C=Nc1ccc(O)cc1	-98
Cc1cccc(Oc2ccc(N)cc2)c1	-1.09
Nc1ccc(Oc2cc(N)cc(Oc3ccccc3)c2)cc1	29.7
CNc1nn(-c2cccc(Cl)c2)nc1N	-9.08
c1ccc(-c2cnc(CN3CCN(c4ccccc4)CC3)o2)cc1	-44.8
COc1cccc(/C=N/n2c(-c3n[nH]c4c3CCC4)n[nH]c2=S)c1O	-33.1
CCCC(C)NC(=O)Cc1ccc(Br)cc1 (stereo not given)	60.9
CCCN1CCC(=O)N([C@H](CSc2ccc(OC)cc2)c2ccccc2)CC1	1.83
O=S1(=O)N=C(Nc2ccc(O)cc2)c2ccccc21	176
Cc1ccc(-c2c(C(=O)O)c(C(=O)O)c3n2CSC3)cc1	-43.7
S=c1[nH]nc(-c2ccco2)n1/N=C/c1ccccc1	0.752
Cc1n[nH]c(=S)n1/N=C/c1ccccc1	-93.3
Cc1cc(C(=O)NC2CCCc3c2cnn3-c2ccc(C)c(C)c2)no1 (stereo not given)	-8.68
O=c1[nH]c(/C=C\c2ccccc2F)nc(O)c1[N+](=O)[O-]	-17.7
O=C(CNS(=O)(=O)c1ccccc1)N/N=C/c1ccc(O)cc1	-113
Cc1nc2cccc(C(=O)Oc3ccc([N+](=O)[O-])cc3)c2o1	-34.6
CC1CC(C)CN(C(=O)c2ccc(-c3ccc([N+](=O)[O-])cc3)o2)C1 (stereo not given)	-37.5
O=C(NCc1cccs1)C1CCN(S(=O)(=O)c2cccc3cccnc23)CC1	3.4
CCN(CCNC(=O)CN(C)S(=O)(=O)c1cccc2nsnc12)c1ccccc1	-59.9
CCCCN(CCCC)c1ccc(C(=O)c2ccccc2C(=O)O)c(O)c1	-56.2
Cc1ccc(N=c2oc3cc(O)ccc3cc2C(N)=O)cc1	-84.9
CC/C(=N\NC(=O)CCC(=O)NCc1ccccc1)c1ccc(O)cc1	-98.7
Cc1nn(C)c(C)c1Sc1ccccc1N	-14.3

Compound	activity change, negative = inhibition [%]
Cc1nc(N2CCN(c3ccccc3)CC2)[nH]c(=O)c1C	-42.3
Nc1ccc2oc(=O)c(-c3ccccc3)cc2c1	-86.7
Cc1ccc(N2CCN(C(=O)N3CCCC3)CC2)cc1C	-10.1
Cn1ccnc1SCc1cccc([N+](=O)[O-])c1	7.58
COc1cccc(CNc2nc3ccccc3n2CCN2CCCCC2)c1OC	-11.4
COc1cc(/C=C2\SC(=S)N(NC(C)=O)C2=O)ccc1OC(=O)c1ccco1	-26.5
COc1ccc(S(=O)(=O)N2Cc3ccccc3CC2C(=O)Nc2ccc(O)cc2)cc1OC (stereo not given)	349
Cc1cc(NC(=O)c2ccco2)sc1C	-98.7
CSc1cccc(NC(=O)c2ccco2)c1	-98.6
COc1ccc(SCCc2ccncc2)cc1	-20.1
O=C(C1CCC1)N1CCN(c2ccc(Cl)cc2)CC1	-43.9
CCCC(=O)N1c2ccc(-c3csc(N)n3)cc2CC1C (stereo not given)	-16.4
Cc1cc(N/N=C/c2ccccc2F)c2ccccc2n1	-22.6
Cc1cc(N/N=C/c2ccco2)c2ccccc2n1	-3.59
CC(=O)N1CCN=C1SCc1ccc(Cl)cc1	-8.99
O=C(Cn1cnc2ccccc21)N/N=C/c1ccccn1	0.505
S=c1[nH]ncn1/N=C/c1ccccc1	-73
COc1ccc(NC(=O)Nc2ccc3nccnc3c2)cc1	105
Cc1oc(C(=O)Nc2ccc(C(=O)O)cc2)cc1COc1ccccc1	-25.3
Cc1ccc(N(C(=O)c2ccc(Br)o2)C2C=CS(=O)(=O)C2)cc1 (stereo not given)	-13.3
CC1=C(C)CS(=O)N(S(=O)(=O)c2ccccc2)C1 (stereo not given)	-41.8
O=C(NCCN1CCN(c2ccccc2)CC1)c1cccc(Cl)c1	-76.5
O=C(Cc1c(C(=O)O)[nH]c2ccccc12)NCCN1CCN(c2cccc(Cl)c2)CC1	-54.4
CC(C)CN(CC(C)C)c1nnc(N)s1	16.8

Compound	activity change, negative = inhibition [%]
O=C(Nc1nc2ccc(S(=O)(=O)N3CCCCC3)cc2s1)c1ccncc1	-6.5
Cc1cccc(-c2n[nH]c(=S)n2/N=C/C=C/c2ccco2)c1	-98
COc1c(/C=N/Nc2ccc(C(=O)O)cc2)c(CCN(C)C(C)=O)cc2c1OCO2	-95.6
CC1CN(c2ccccc2)NC1=O (stereo not given)	23.1
O=C(NCc1cccs1)c1nc2c(nnn2Cc2ccccc2Cl)c(=O)[nH]1	-7.82
Cc1n[nH]c(C)c1Sc1ccccc1N	54.6
COc1cc(OC)cc(-c2cn[nH]c2N)c1	-60.4
Cc1ccc(N=Nc2c(N)[nH]n3c(=O)cc(C)nc23)cc1	-55.4
Cc1nc(NS(=O)(=O)c2ccccc2C)c2c3c(sc2n1)CCC3	-0.709
CC1CCc2c(sc(NC(=O)c3ccccc3C(=O)O)c2C#N)C1 (stereo not given)	-85.9
COc1cccc(NC(=O)c2cc(OC)c(OC)c(OC)c2Br)c1	4.6
CCCCNc1cc(NC(C)=O)cc2cc(OC)c(OC)cc12	-66.6
O=S(=O)(Nc1ncnc2sc3c(c12)CCC3)c1cc(F)ccc1F	5.9
CCC1(C)OC(=O)NN(c2ccc(C)cc2)C1(C)O (stereo not given)	-35.5
COc1ccc(-c2cc(C(=O)NN)[nH]n2)cc1OC	-15.4
Cc1ccc(O)c(-c2cc(C(=O)NCc3ccncc3)[nH]n2)c1	-50.3
O=C(Nc1ccccc1F)c1ccc(Cn2cc(Cl)cn2)cc1	-100
Cn1nnc2c[n+](CC(=O)c3ccc(Cl)cc3)cc(Br)c21	-31
COc1ccc(-c2n[nH]c(=S)n2-c2ccc(C)cc2)cc1OC	3.4
Cc1ccc(-n2c([C@@H]3C[C@H]3c3ccccc3)n[nH]c2=S)cc1	-34.6
Cc1cccc(-n2c(-c3ccncc3)n[nH]c2=S)c1	-2.76
Cc1cc(-c2n[nH]c(=S)n2-c2ccc(C)c(C)c2)no1	-43
O=C(Cn1cc(C(F)(F)F)ccc1=O)N/N=C/c1ccc(O)cc1	174
COc1cc(/C=N/Nc2ccc(C(F)(F)F)cn2)ccc1O	-15

Compound	activity change, negative = inhibition [%]
COC(=O)Cc1c(C)c2ccc(OC(=O)c3ccccc3)cc2oc1=O	31.5
CCCN(Cc1ccc(N(CC)CC)cc1)CC1CC1	-0.019
CN(CC(=O)NC1CCCCC1)S(=O)(=O)c1cccc2cccnc12	5.38
O=C(Cc1ccccc1)Nc1ccc(C(=O)Nc2ccccc2C(=O)O)cc1	5.48
O=C(O)c1cccc(NC(=O)c2cccc(S(=O)(=O)Nc3cccc([N+](=O)[O-])c3)c2)c1	-2.25
O=S(=O)(NCCCN1CCN(c2ccccc2F)CC1)c1cccc2cccnc12	20.3
CNCc1ccccc1Sc1ccc(O)c(O)c1	-78.5
CC(=O)c1c(C)oc(C)c1CSCc1ccc(C(=O)O)o1	16.7
CC(C)NC(=O)c1ccc(CSCc2ccccc2Cl)o1	-4.45
Cc1cc(-c2ccccc2)nc2cc(C(=O)NCc3ccco3)nn12	-17.4
CS(=O)(=O)c1nsc2nc(=O)c(/C=C3\C=Nc4ccccc43)c(N)n12	-69.9
CCCc1nn2c(N)c(/C=C3\C=Nc4ccccc43)c(=O)nc2s1	-38
CCC(=O)Nc1ccc(C(=O)NCCCn2ccnc2)cc1	87.5
CCCC(=O)NC(c1ccc(N(C)C)cc1)c1ccc2cccnc2c1O (stereo not given)	268
CC1=Nc2cccc3cccc(c23)N1C	-10.4
Cc1nc(-c2cccc(N)c2)cs1	-3.17
O=S(=O)(c1ccc(Cl)nc1)N1CCC(Cc2ccccc2)CC1	-5.04
CO/N=C/NC(=O)c1ccc([N+](=O)[O-])c(CS(=O)(=O)c2ccc(Cl)cc2)c1	7.26
Cc1nc([N+](=O)[O-])c(Br)n1CC(=O)c1ccc(Cl)cc1	-18.7
Cc1nn(C(C)C(=O)N/N=C/c2ccc(N(C)C)cc2)c(C)c1[N+](=O)[O-] (stereo not given)	-45.7
COc1ccccc1-c1c(-c2ccc(O)cc2O)n[nH]c1C(F)(F)F	267
COc1cccc(Oc2cn[nH]c2-c2ccc(O)cc2O)c1	-53.3
Cc1cc(/C=C2\C(=N)N3N=CSC3=NC2=O)c(C)n1Cc1ccccc1	-36.4
Cn1nnnc1SCc1csc(Nc2ccccc2)n1	-51.7

Compound	activity change, negative = inhibition [%]
CCN1C(=O)/C(=C/N(C)C)c2ccccc21	14.1
Cc1ccc(-c2sc(-c3cccnc3)nc2CC(=O)O)cc1	-3.54
Cc1ccc(-c2nc(-c3ccc(Cl)cc3)sc2CC(=O)O)c(C)c1	-95.8
CCCCC(=O)Nc1ccnc(-c2cccnc2)n1	34
CN(C)c1cccc2c(/C=N/O)ccc(N(C)C)c12	3.9
O=C(Cc1cccs1)N/N=C\c1ccc(O)cc1	-96.8
Cc1ccc(C(=O)Nc2cccc([N+](=O)[O-])c2)cc1S(=O)(=O)Nc1ccc(C(=O)O)cc1	-15
COc1cccc2sc(Nc3nnc(-c4ccccc4Cl)o3)nc12	-55.9
Cc1noc(C(=O)N2CCN(c3ccccc3)CC2)c1Cl	-27.4
Cc1onc(C(=O)N2CCN(c3ccccc3)CC2)c1[N+](=O)[O-]	-51.4
c1ccc2c(c1)CC(N1CCCCC1)c1ccccc1N2 (stereo not given)	-14.9
C=CCNC(=O)c1ccccc1S(=O)c1ccccc1C#N (stereo not given)	-6.74
Nc1nc(CN2CCN(C(=O)c3ccco3)CC2)nc(Nc2cccc(Cl)c2)n1	-24.8
CN1CCN(S(=O)(=O)c2ccc(N)cc2)CC1	-29.3
Brc1ccc(-c2ncc3ccccn23)cc1	-33.1
Cc1nn(C)c(Sc2ccccc2N)c1[N+](=O)[O-]	-39.9
O=[N+]([O-])c1ccc2c(c1)CNc1ccccc1O2	-57.2
O=C(O)c1ccccc1CSC1=NCCS1	-98.5
CC(=O)Nc1ccc(SC[C@H](CC(C)C)N2CCN(CC(C)C)CCC2=O)cc1	0.961
O=C(O)c1ccc(-n2c(/C=C/c3cccc([N+](=O)[O-])c3)nc3ccccc3c2=O)cc1	-30.3
CC1CCN(CCCNC(=O)c2ccc(CSCc3cccc(Cl)c3)o2)CC1	26.9
O=C(c1ccc(CS(=O)(=O)c2ccc(Br)cc2)o1)N1CCCC1	43.5
COc1cccc(N2CCN(C(=O)c3cc(C)oc3C)CC2)c1	-48.7
O=C(c1ccc(CS(=O)Cc2ccccc2Cl)o1)N1CCN(c2cccc(Cl)c2)CC1 (stereo not given)	45.7
